Results filed as inconclusive are left out. Where a call stands in place of a potency, no number is given. Activity calls are given as the source filed them. Calls come from the whole dose curve; as a rule, active = well fitted cell-killing curve with a large enough effect; inconclusive = small, poorly fitted or top-dose-only effect; inactive = flat fitted curve, though single readings scatter.
Assay: Cell Viability - NIH 3T3 (AID 541); note: nearly all actives have a fitted effect of over 25% in size
Conditions: NIH 3T3 cell viability, qHTS; activity change, negative = cytotoxicity: at 92.2 µM (top of the series)
From the text: NIH Chemical Genomics Center [NCGC]
NIH Molecular Libraries Screening Centers Network [MLSCN]
National Institutes of Environmental Health Sciences [NIEHS]
National Toxicology Program [NTP]
We have developed a 1536-well cell-based assay for quantitative high throughput screening (qHTS) against a number of cell lines to determine in vitro cytotoxicity of small molecules. This particular assay uses the NIH 3T3 fibroblast cell line which is established from NIH Swiss mouse embryo.
NCGC Assay Protocol Summary:
The CellTiter-Glo luminescent cell viability assay (Promega) is a homogeneous method to measure the number of viable cells in culture. The end point readout of this assay is based on quantitation of intracellular ATP, an indicator of metabolic activity, using the luciferase reaction. Luciferase catalyzes the oxidation of beetle Luciferin to oxyluciferin and light in the presence of ATP. The luminescent signal is proportional to amount of ATP present.
Using the CellTiter-Glo luminescent cell viability assay, the amount of cellular ATP was measured in the NIH 3T3 cell line with complete culture medium following compound treatment for 40 hours. The assay was performed in opaque white Kalypsys 1536-well plates. In the screen, tamoxifen and doxorubicin were used as positive controls. Library compounds were measured for their ability to cause acute toxicity in the cell line, as reflected by a decrease in intracellular ATP levels, in a concentration-dependent manner. […] AC50 values were determined from concentration-response data modeled with the standard Hill equation.
qHTS protocol for CellTiter Glo NIH 3T3 cellular assay
[Step] [Parameter] [Value] [Description]
1. Reagent; 5 uL; 1000 NIH 3T3 cells/well
2. Time; 5 hr; 37 °C incubation
4. Controls; 23 nL; Tamoxifen 0.34 uM to 100 uM & Doxorubicin 0.02 nM to 100 uM
5. Time; 40 hr; 37 °C incubation
6. Reagent; 5 uL; CellTiter Glo reagent
7. Time; 20 min; Room Temperature
8. Detection; Luminescence; Viewlux plate reader
Keywords: cell viability, cytotoxicity, NIH 3T3 cell line, luminescence, NTPHTS, NTPHTS_NCGC, NIEHS, EPA, DSSTox, MLSMR, MLSCN, NIH Roadmap, qHTS, NCGC
Potency is the fitted concentration of half-maximal effect.

Compound | Potency | activity change, negative = cytotoxicity
N#CCCCCC#N | inactive | 
CN(C)C(=O)Nc1cccc(C(F)(F)F)c1 | inactive | 
FC(Cl)(Cl)Cl | inactive | 
CCCCCc1cc(O)cc(O)c1 | inactive | 
CCOS(C)(=O)=O | inactive | 
Nc1c(Br)cc([N+](=O)[O-])cc1[N+](=O)[O-] | inactive | 
Oc1ccc(Cl)c(Cl)c1Cl | inactive | 
Clc1cccc(Cl)c1Cl | inactive | 
Nc1cccc(Cl)c1 | inactive | 
Oc1cc(Cl)cc(Cl)c1 | inactive | 
[O-][Cl+2]([O-])O | inactive | 
CN(C)N=O | inactive | 
CC(C)C#N | inactive | 
O=[N+]([O-])/C=C/c1ccccc1 | 15.8 µM (active) | 
BrCCc1ccccc1 | inactive | 
C=CCO | inactive | 
C=CC=O | inactive | 
ClCCOCCCl | inactive | 
O=[N+]([O-])c1ccccc1CCl | 12.6 µM (active) | 
O=[N+]([O-])c1ccc(Cl)cc1 | inactive | 

Compound | Potency | activity change, negative = cytotoxicity
Nc1ccc2ccccc2c1 | inactive | 
O=[N+]([O-])c1ccccc1-c1ccccc1 | inactive | 
O=C(Cl)OCc1ccccc1 | inactive | 
CC(=O)NNc1ccccc1 | inactive | 
Clc1ccc(C(Cl)(Cl)Cl)c(Cl)c1 | inactive | 
Nc1ccc(-c2ccccc2)cc1 | inactive | 
Oc1cccc(Cl)c1Cl | inactive | 
Brc1ccc(Oc2ccc(Br)cc2Br)c(Br)c1 | inactive | 
CCOC(=O)C1OC1(C)c1ccccc1 (stereo not given) | inactive | 
CCCCNC(=O)n1c(NC(=O)OC)nc2ccccc21 | 5.01 µM (active) | 
S=C1NCCN1 | inactive | 
CCOP(=S)(OCC)Oc1nc(Cl)c(Cl)cc1Cl | inactive | 
CC12CC1(C)C(=O)N(c1cc(Cl)cc(Cl)c1)C2=O (stereo not given) | inactive | 
O=C(O)C(Cl)(Cl)Br | inactive | 
Nc1ccc(-c2ccc(N)c(Cl)c2)cc1Cl | 15.8 µM (active) | 
CCCC[N+](=O)[O-] | inactive | 
CC(C)(C)OOC(=O)c1ccccc1 |  | -137% (active)
CC(C)(C)C(O)(CCc1ccc(Cl)cc1)Cn1cncn1 (stereo not given) | inactive | 
O=C(Cc1ccccc1)OCc1ccccc1 | inactive | 
c1ccc(N=NNc2ccccc2)cc1 | inactive | 
